Source: PubChem
In the library only some 4.2% were active in any assay of this set; here they are far more common.
CCHF vOTU inh = CCHFV vOTU protease inhibitors, primary screen, biochemical, Pep-AMC substrate, fluorescence | Crimean-Congo hemorrhagic fever virus L polyprotein viral ovarian tumor (vOTU) protease … | hit rate 0.55% among 370,000 | inhibition, % at 11.5 µM
Mtb bLac sens = beta-lactam sensitization of Mtb H37Rv, H37Rv. M. tuberculosis H37Rv growth with meropenem, percent inhibition. inhibition, % at 25 µM. hit rate 0.27% among 330,000. AID 434955, 2010; call rule not given here;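 also: growth measured after seven days incubation then overnight dye step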
GDH-TPI inh = GDH-TPI coupling enzyme inhibitors, primary screen, artefact control for M. tuberculosis FBA inhibitor project, biochemical, absorbance, full deck; GDH-TPI coupled enzyme counterscreen, NADH absorbance; inhibition, % at 4.8 µM; hit rate 1.2% among 360,000
RecA splice inh = Mtb RecA intein splicing inhibitors, primary screen, biochemical, fluorescence, HTS; Protein RecA (Mycobacterium tuberculosis (strain ATCC 25618 / H37Rv)), P9WHJ3; cell-free RecA intein splicing; inhibition, % (no concentration beside the values); hit rate 0.75% among 290,000; AID 2221, 2009; in the data active = inhibition above about 30%; inconclusive = no clear call, values can overlap the other calls
Mtb FBA inh = Mtb FBA enzyme inhibitors, primary screen, biochemical, fluorescence, strain H37Rv; purified M. tuberculosis FBA, fluorescence read-out; inhibition, % at 1 µM; hit rate 2.3% among 360,000; AID 588726, 2011; in the data active = inhibition above about 27%
Large screens that a line does not name were inactive. Rule as the data show it, unless noted: active = inhibition above about 30%; inactive = the rest.

CCCCN1CC(COCc2ccccc2)Oc2cccc(Oc3cc(C)c(C)c(C)c3)c2S1(=O)=O (configuration not stated)	none (no result: Mtb bLac sens, RecA splice inh)
Cc1nn(-c2ccccc2)c(N)c1C1(O)C(=O)N(C(C)C)c2ccccc21 (configuration not stated)	none
CCCCOCCCNC(=O)C[C@H]1C[C@@]2(C(=O)OC)C(=C[C@H](COCc3ccccc3)O[C@@H]2C)N(CCc2ccc(OC)c(OC)c2)C1=O	none (no result: Mtb bLac sens, GDH-TPI inh, RecA splice inh, Mtb FBA inh)
CC(=O)Nc1ccccc1-c1cccc2nccn12	Mtb FBA inh 125 (no result: Mtb bLac sens, RecA splice inh)
Cc1ccc(N2C(=NC(=O)c3ccccc3)SC3CS(=O)(=O)CC32)cc1 (configuration not stated)	none (no result: RecA splice inh)
O=C1CC(c2ccccc2)CC2=C1C(c1ccccn1)Nc1ccccc1N2 (configuration not stated)	none
COc1ccc(N=CC2=C(O)CC(C)(C)CC2=O)cc1	GDH-TPI inh 41.6
COc1ccc2cc(C(=O)C3CCCN(C(=O)Cc4c(C)noc4C)C3)ccc2c1 (configuration not stated)	Mtb FBA inh 181.7
COc1ccccc1/C=C(\NC(=O)c1ccc(OC)c(OC)c1)C(=O)Nc1cccc([N+](=O)[O-])c1	GDH-TPI inh 32
O=c1[nH]c(/C=C/c2ccc([N+](=O)[O-])cc2)c([N+](=O)[O-])c(=O)[nH]1	GDH-TPI inh 31
CCCCCCCCNC(=O)C1CSCCS(=O)(=O)N1Cc1ccc(F)cc1 (configuration not stated)	none (no result: Mtb bLac sens, GDH-TPI inh, RecA splice inh, Mtb FBA inh)
COc1cc(CNc2ccc(O)cc2)cc(Br)c1OCc1ccccc1	CCHF vOTU inh 94
CC1CCN(C2(O)C(=O)Nc3ccc([N+](=O)[O-])cc32)CC1 (configuration not stated)	GDH-TPI inh 32
COc1ccccc1/C=C(\NC(=O)c1ccc(OC)c(OC)c1)C(=O)Nc1ccc([N+](=O)[O-])cc1	GDH-TPI inh 36
Cc1cc(C(=O)Nc2nnc(-c3ccccc3)s2)no1	GDH-TPI inh 32 (no result: Mtb bLac sens)
COC(=O)c1ccc(Nc2nnc(-c3ccc(C)c(S(=O)(=O)NCC4CCCO4)c3)c3ccccc23)cc1 (configuration not stated)	none
CCN1CCSc2ccc(C(=O)NCc3ccccc3C)cc21	Mtb FBA inh 129
CS(=O)(=O)Nc1ccc(C2=NN(S(C)(=O)=O)C(c3ccccc3)C2)cc1 (configuration not stated)	Mtb FBA inh 132.1
COC(=O)[C@]12C[C@H](CC(=O)NCc3ccc(OC)c(OC)c3)C(=O)N(Cc3ccc(Cl)cc3Cl)C1=C[C@H](C1CCCC1)O[C@@H]2C	none (no result: Mtb bLac sens, GDH-TPI inh, RecA splice inh, Mtb FBA inh)
CCC(=O)Nc1ccc(NC(=S)NC(=O)/C=C/c2ccco2)cc1	GDH-TPI inh 48
COc1cc(/C=N/NC(=O)c2ccccc2NS(=O)(=O)c2cccs2)ccc1O	GDH-TPI inh 35.8 (no result: Mtb bLac sens, RecA splice inh)
CN1C(=O)C[C@@](C#N)(C(=O)N2CCOCC2)[C@H]1c1ccccc1	none (no result: Mtb bLac sens, GDH-TPI inh, RecA splice inh, Mtb FBA inh)
O=C(NCCN1C(=O)S/C(=C\c2ccccc2F)C1=O)C1=COCCO1	GDH-TPI inh 42.0
O=C(CSc1nnc(-c2ccccc2)n1-c1ccc(Cl)cc1)c1ccccc1Br	none (no result: Mtb bLac sens, GDH-TPI inh, RecA splice inh, Mtb FBA inh)
CCOC(=O)[C@]12CCCCC/C=C\1N(Cc1ccc(OC)cc1)C(=O)[C@H]2CC(=O)N1CCN(C(=O)c2ccco2)CC1	none (no result: Mtb bLac sens, GDH-TPI inh, RecA splice inh, Mtb FBA inh)
Cc1ccc(-n2c(SCC(=O)c3ccc(O)c(O)c3)nnc2-c2ccccc2)cc1	none (no result: Mtb bLac sens, GDH-TPI inh, RecA splice inh, Mtb FBA inh)
COc1cc(/C=C2/S/C(=N/S(=O)(=O)Cc3ccccc3)NC2=O)c([N+](=O)[O-])cc1OC	GDH-TPI inh 34
Cc1nn(-c2ccccc2)c2nc3c(cc12)C(=O)CCC3	none
O=C(Nc1ccc(Cl)cc1)C1CCCN1S(=O)(=O)c1cccnc1 (configuration not stated)	none (no result: Mtb bLac sens, GDH-TPI inh, RecA splice inh, Mtb FBA inh)
Cc1ccc(N2C=Nc3ccc(C)c4nc(C)cc2c34)cc1	none
N#Cc1c(-c2cccs2)cc(-c2ccccn2)nc1N	Mtb FBA inh 78 (no result: Mtb bLac sens)
CCOc1ccccc1Nc1nnc(Cc2ccccc2Cl)c(=O)[nH]1	RecA splice inh 31
N#C/C(=C\c1ccc(Cl)cc1)c1nc2ncccc2[nH]1	GDH-TPI inh 39
O=C(CSc1ccc(-c2nc3ccccc3[nH]2)cn1)Nc1ccc(S(=O)(=O)N2CCCC2)cc1	none
CC(C)CN1C(=O)[C@]2(CC(=O)N(C)C2c2ccccc2)c2cc(-n3cc(CN(C)C)nn3)ccc21 (some centres not stated)	none (no result: Mtb bLac sens, GDH-TPI inh, RecA splice inh, Mtb FBA inh)
O=C(/C=C/c1ccc(Cl)cc1)NC(=S)Nc1ccccc1C(=O)O	GDH-TPI inh 38
